Experiments:
Experiment in all cases: log2 ratio of Biotin-Ahx-Ub-VS probe labelling (fragment/DMSO); higher = less target engagement (more negative = stronger competition), active = hit call of the paper (q ≤ 0.05, log2 ratio ≤ -1)
Settings in all cases: compound concentration: 200 uM; treatment time: 3 h
USP42 = biological target: T1, USP42 (UniProt Q9H9J4)
T1 sequence (whole entry): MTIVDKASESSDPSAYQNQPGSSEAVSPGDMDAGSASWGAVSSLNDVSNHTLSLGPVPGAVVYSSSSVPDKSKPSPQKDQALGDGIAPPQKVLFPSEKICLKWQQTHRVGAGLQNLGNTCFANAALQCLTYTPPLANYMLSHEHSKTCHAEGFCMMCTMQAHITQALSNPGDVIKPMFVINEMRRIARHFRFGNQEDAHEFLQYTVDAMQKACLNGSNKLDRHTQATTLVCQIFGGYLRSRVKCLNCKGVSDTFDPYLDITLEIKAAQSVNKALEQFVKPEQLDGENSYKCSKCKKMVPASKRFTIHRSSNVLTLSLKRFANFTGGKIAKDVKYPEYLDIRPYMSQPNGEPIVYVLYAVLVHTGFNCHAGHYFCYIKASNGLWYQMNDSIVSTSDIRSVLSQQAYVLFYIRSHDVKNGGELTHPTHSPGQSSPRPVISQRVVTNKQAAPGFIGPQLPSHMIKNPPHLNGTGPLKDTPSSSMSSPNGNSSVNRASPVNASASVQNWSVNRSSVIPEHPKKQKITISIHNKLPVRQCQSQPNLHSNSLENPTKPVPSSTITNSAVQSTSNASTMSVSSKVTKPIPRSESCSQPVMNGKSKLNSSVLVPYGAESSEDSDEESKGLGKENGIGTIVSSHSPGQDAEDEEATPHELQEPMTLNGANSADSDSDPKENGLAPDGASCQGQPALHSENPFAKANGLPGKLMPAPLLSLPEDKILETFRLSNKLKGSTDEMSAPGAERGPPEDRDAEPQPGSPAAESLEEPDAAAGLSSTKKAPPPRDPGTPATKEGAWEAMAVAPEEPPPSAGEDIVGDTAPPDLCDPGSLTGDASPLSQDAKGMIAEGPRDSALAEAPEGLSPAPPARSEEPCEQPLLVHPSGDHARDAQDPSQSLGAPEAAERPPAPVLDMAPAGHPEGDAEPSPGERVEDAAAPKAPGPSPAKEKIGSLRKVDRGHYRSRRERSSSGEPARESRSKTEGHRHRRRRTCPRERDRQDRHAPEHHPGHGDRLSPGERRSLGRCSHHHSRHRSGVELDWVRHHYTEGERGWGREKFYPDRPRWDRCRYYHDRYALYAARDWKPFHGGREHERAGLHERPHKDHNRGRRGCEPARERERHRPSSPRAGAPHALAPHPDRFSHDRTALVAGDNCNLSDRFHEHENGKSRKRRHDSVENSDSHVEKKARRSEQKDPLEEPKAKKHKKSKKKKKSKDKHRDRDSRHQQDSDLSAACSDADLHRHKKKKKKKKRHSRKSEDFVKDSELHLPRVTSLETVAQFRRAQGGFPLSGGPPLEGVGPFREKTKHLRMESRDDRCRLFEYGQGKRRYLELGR
Procedure, shortened: (§1)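 Labelling with Biotin-Ahx-Ub-VS (0.5 µM final, 1 h) followed a 3 h triplicate treatment of HEK293T lysate (495 µg per sample, Tris/CHAPS/IGEPAL buffer with protease inhibitors) with fragment at 200 µM or vehicle. Labelled DUBs were NeutrAvidin-enriched, digested with LysC and trypsin, and run by diaPASEF LC-MS/MS. The values, average log2 fragment/vehicle ratios by unpaired t-test, come from global-median-normalised Spectronaut label-free quantities. Proteins with ≥2 unique peptides were used.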

USP46 = USP46 (UniProt P62068)
Procedure, shortened: as §1

USP47 = biological target: T2, USP47 (UniProt Q96K76)
T2 sequence (whole entry): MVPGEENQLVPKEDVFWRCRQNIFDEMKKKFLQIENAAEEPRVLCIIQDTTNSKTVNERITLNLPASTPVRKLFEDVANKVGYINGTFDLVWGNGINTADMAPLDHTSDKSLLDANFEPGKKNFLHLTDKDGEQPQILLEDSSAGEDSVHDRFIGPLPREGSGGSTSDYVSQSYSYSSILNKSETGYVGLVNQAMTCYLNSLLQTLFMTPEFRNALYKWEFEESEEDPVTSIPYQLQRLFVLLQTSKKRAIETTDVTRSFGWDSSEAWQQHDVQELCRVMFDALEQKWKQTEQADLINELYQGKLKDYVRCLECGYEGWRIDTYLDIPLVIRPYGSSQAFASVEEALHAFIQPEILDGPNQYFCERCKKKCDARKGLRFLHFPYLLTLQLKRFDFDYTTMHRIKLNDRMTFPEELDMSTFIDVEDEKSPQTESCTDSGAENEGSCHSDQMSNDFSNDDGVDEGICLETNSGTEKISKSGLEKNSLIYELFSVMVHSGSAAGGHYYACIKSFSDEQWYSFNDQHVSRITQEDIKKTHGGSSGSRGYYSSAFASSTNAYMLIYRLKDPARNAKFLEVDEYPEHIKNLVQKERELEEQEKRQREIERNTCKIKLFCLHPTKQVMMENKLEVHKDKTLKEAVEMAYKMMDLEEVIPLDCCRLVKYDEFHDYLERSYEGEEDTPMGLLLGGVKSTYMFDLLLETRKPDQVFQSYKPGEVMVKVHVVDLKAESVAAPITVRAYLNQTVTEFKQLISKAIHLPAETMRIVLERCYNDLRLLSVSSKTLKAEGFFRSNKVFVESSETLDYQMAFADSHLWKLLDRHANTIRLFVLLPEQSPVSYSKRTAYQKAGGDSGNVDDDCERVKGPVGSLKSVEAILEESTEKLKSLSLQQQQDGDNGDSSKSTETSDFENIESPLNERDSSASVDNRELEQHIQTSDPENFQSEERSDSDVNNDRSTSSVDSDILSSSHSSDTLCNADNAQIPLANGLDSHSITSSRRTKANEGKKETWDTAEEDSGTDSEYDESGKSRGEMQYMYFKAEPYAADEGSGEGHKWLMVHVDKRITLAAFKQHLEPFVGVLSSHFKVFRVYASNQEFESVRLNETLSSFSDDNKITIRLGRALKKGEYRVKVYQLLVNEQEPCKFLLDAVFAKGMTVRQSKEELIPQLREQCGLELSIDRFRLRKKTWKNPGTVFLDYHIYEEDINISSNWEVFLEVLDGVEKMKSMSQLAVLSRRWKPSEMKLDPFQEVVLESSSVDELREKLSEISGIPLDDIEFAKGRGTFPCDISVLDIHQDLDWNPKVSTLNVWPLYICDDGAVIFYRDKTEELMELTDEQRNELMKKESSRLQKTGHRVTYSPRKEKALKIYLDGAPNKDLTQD
Procedure, shortened: as §1

USP48 = biological target: T3, USP48 (UniProt Q86UV5)
T3 sequence (whole entry): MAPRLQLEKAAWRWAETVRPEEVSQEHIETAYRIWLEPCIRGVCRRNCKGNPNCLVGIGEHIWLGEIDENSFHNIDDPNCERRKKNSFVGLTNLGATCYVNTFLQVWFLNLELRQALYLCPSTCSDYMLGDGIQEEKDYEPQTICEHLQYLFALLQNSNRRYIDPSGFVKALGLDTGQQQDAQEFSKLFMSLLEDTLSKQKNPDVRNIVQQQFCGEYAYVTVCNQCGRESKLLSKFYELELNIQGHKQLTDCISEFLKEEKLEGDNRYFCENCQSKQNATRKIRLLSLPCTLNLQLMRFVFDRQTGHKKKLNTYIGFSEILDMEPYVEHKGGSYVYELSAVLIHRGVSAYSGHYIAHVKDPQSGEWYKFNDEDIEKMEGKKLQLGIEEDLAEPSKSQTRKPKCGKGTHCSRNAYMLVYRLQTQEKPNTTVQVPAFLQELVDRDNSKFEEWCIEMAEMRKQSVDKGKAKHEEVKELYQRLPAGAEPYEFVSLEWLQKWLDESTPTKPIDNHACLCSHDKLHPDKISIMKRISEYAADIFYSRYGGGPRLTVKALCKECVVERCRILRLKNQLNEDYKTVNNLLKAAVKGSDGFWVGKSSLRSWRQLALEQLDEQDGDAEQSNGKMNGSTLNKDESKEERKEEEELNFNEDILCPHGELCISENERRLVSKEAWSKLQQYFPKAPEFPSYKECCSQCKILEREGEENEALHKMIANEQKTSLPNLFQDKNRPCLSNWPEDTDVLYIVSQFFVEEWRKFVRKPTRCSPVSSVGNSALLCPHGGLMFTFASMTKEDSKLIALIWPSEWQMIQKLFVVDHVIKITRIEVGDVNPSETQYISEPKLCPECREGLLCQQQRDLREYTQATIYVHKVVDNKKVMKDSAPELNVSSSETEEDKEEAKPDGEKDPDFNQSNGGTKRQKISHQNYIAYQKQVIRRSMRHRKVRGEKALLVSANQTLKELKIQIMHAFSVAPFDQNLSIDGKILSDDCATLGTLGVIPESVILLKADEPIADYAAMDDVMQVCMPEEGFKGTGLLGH
Procedure, shortened: as §1

USP5 = biological target: T4, USP5 (UniProt P45974)
T4 sequence (whole entry): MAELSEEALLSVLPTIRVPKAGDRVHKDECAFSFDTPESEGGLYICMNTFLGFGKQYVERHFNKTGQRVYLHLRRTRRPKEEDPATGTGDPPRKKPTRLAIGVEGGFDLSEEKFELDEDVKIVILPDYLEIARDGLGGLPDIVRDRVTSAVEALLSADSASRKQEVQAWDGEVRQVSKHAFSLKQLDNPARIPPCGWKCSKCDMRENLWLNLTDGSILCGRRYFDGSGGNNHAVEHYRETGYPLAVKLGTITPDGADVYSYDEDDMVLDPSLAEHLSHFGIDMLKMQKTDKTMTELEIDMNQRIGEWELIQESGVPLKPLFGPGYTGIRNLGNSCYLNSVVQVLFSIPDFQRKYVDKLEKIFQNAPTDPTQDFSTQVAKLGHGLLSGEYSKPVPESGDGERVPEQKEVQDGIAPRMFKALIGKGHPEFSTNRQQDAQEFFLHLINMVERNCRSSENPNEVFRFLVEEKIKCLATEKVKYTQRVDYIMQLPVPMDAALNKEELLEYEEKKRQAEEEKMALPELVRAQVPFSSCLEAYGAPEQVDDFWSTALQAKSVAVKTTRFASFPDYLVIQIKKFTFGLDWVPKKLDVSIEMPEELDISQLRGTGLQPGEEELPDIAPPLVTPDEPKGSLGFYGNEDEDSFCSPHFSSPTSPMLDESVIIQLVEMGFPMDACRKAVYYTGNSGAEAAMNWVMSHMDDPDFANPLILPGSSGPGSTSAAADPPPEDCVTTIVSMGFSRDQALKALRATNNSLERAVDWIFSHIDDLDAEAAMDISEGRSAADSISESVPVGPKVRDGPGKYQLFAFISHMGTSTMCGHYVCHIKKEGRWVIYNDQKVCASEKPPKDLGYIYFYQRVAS
Procedure, shortened: as §1

USP54 = USP54 (UniProt Q70EL1)
Procedure, shortened: as §1

USP7 = USP7 (UniProt Q93009)
Procedure, shortened: as §1

USP8 = biological target: T5, USP8 (UniProt P40818)
T5 sequence (whole entry): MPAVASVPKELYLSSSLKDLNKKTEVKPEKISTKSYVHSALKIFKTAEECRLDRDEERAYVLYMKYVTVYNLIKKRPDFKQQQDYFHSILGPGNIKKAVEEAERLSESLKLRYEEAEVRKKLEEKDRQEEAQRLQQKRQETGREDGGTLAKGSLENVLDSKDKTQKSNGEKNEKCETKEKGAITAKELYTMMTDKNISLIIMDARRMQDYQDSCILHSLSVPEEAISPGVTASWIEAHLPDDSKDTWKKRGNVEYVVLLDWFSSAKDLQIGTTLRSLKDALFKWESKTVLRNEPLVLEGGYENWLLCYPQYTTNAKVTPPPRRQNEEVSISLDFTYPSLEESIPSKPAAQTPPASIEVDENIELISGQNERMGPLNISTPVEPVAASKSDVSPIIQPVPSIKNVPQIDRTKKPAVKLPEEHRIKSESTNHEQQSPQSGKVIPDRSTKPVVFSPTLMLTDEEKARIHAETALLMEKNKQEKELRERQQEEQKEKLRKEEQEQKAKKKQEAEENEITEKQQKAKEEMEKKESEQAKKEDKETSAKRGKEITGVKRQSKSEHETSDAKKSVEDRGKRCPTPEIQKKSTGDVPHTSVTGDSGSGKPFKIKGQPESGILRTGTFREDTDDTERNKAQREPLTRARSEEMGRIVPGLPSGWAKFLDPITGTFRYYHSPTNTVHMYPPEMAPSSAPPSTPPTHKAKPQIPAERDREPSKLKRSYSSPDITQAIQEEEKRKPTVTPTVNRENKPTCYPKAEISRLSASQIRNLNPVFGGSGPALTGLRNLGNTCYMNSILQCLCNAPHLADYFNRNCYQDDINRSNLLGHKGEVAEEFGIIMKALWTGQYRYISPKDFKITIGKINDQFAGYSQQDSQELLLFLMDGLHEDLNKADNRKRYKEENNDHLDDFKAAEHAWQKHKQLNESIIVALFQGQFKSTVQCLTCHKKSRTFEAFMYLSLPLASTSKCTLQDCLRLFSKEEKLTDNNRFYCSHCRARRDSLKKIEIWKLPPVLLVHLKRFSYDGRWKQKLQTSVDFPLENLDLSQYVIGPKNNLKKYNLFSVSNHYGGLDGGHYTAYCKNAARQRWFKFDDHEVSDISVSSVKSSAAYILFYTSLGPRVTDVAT
Procedure, shortened: as §1

USP9X = USP9X (UniProt Q93008)
Procedure, shortened: as §1

UniProt O00487 = biological target: UniProt O00487
Procedure, shortened: as §1

Measured: log2 ratio of Biotin-Ahx-Ub-VS probe labelling

Sequence of USP54 (Q70EL1 whole entry): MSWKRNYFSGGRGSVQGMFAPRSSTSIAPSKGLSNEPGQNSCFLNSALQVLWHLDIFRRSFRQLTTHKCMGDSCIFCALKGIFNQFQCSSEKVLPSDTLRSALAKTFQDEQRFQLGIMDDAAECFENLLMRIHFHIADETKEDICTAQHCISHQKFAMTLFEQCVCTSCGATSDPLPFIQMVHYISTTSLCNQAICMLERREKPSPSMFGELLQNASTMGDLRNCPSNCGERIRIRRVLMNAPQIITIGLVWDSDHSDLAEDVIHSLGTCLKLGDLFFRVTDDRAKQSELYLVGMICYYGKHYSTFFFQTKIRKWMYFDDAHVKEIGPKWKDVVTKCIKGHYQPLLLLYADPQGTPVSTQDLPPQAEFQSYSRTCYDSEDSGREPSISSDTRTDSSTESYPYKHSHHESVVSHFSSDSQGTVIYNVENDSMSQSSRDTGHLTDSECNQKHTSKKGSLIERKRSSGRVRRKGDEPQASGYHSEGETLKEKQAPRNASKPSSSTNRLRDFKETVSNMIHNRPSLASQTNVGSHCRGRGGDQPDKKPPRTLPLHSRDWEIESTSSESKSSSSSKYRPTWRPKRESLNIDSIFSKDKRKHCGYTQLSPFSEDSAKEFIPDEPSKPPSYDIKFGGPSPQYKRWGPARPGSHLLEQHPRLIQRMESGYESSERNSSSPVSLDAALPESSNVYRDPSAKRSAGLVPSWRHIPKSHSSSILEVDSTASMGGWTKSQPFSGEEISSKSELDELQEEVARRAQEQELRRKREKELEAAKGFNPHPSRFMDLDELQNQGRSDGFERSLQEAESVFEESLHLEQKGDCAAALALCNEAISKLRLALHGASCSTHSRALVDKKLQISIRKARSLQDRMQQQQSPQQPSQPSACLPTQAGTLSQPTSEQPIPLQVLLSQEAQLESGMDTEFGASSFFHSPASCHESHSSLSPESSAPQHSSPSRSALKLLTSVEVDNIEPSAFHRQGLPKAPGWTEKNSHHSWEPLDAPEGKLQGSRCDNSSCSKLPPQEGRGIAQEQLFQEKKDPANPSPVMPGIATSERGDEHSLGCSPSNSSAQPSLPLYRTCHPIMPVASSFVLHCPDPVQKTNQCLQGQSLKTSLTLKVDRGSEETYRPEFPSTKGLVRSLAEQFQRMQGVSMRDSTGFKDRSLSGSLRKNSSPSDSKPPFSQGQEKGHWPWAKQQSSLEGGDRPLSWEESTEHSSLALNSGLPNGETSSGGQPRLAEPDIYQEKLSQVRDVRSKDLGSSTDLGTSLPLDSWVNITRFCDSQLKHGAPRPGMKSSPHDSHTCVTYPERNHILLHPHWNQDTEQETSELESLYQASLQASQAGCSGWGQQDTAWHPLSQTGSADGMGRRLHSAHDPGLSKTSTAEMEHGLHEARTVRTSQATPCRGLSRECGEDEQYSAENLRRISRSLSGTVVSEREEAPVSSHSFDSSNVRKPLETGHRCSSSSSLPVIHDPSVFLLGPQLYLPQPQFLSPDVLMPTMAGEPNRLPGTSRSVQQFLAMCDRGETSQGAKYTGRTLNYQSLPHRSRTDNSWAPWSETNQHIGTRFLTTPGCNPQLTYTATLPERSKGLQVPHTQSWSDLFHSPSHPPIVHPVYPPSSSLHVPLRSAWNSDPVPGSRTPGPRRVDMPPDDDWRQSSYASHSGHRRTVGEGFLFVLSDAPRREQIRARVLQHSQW
Sequence of USP9X (Q93008 whole entry): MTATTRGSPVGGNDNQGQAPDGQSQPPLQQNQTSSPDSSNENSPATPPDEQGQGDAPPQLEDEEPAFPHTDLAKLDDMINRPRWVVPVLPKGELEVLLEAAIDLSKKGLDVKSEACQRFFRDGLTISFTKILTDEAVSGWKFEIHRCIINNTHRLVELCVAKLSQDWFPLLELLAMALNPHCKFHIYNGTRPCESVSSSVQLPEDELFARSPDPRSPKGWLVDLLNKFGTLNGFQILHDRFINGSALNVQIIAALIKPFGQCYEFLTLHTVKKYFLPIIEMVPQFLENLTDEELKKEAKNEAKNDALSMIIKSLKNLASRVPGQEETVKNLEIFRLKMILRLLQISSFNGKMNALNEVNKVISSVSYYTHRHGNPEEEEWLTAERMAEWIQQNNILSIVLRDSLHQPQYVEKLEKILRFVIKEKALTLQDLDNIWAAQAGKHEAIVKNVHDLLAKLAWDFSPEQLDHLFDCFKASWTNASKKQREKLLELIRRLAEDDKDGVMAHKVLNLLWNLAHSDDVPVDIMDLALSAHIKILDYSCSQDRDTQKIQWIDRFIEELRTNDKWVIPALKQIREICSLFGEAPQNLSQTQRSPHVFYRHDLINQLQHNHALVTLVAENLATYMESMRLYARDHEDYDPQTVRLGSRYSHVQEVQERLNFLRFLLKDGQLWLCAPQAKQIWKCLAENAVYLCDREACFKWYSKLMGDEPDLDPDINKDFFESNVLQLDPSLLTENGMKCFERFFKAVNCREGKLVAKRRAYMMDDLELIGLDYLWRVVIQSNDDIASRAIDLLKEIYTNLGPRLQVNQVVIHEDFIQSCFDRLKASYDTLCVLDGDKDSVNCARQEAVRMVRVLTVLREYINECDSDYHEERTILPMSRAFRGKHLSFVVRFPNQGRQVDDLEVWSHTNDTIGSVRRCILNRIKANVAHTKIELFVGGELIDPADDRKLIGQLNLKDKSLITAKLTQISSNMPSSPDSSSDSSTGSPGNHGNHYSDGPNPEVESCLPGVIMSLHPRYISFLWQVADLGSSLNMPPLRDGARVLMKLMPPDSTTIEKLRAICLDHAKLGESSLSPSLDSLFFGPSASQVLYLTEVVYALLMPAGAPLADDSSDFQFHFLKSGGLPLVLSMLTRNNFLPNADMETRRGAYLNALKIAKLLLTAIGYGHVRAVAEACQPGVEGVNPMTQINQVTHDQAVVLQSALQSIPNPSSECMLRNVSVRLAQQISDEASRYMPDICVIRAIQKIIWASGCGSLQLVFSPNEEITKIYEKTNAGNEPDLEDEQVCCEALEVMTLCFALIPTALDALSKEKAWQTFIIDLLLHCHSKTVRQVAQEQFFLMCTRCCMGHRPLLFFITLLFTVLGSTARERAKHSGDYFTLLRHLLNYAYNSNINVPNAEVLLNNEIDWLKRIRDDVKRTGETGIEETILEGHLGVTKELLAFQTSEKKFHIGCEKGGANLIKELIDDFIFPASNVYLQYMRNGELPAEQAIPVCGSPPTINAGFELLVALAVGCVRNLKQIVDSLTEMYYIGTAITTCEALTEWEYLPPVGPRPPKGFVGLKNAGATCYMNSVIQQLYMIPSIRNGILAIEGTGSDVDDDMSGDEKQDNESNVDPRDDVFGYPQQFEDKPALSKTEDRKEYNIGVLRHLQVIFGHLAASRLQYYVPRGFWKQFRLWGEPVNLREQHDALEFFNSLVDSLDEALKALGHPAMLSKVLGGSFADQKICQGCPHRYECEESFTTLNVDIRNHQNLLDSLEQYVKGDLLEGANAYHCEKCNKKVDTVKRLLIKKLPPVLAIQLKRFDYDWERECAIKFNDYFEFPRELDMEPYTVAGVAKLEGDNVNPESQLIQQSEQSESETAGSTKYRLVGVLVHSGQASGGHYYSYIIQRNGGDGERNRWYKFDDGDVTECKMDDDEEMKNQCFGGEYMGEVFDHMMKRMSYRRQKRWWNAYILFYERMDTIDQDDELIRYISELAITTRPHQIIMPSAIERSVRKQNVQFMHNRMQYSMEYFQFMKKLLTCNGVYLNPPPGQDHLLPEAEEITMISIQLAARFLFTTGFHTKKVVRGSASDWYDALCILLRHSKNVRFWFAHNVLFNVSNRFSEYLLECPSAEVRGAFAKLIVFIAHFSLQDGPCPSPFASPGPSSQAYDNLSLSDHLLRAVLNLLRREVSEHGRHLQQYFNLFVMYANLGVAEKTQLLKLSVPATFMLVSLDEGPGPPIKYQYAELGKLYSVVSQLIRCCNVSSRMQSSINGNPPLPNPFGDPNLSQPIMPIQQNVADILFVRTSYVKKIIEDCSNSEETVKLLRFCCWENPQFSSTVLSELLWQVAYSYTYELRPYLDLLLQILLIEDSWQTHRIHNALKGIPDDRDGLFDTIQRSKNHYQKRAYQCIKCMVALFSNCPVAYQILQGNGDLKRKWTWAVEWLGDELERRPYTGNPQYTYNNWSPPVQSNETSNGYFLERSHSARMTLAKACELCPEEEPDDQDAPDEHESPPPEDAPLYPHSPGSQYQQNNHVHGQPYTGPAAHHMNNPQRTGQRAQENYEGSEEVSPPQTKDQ
Sequence of USP46 (P62068 whole entry): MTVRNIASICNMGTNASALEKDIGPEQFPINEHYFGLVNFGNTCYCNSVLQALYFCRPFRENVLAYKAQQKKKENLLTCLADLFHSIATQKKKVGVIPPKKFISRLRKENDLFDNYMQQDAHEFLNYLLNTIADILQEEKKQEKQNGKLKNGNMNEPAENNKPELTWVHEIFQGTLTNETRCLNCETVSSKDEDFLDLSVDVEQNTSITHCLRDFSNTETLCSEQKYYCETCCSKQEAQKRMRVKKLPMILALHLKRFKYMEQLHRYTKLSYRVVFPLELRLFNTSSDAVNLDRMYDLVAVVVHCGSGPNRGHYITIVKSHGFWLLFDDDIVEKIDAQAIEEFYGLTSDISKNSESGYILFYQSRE
Sequence of UniProt O00487 (O00487 whole entry): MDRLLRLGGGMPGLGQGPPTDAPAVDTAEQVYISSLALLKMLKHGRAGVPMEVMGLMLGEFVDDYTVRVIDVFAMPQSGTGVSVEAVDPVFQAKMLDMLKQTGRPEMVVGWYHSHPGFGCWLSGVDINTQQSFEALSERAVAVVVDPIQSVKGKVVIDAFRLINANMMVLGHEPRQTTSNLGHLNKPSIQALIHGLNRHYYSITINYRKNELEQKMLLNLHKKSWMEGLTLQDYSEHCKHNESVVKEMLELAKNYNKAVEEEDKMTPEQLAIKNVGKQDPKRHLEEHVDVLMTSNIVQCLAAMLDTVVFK

O=C(CCl)N1CCc2sccc2C1
inactive: USP42 0.32 | USP46 -0.578 | USP47 -0.774 | USP48 -0.677 | USP5 -0.108 | USP54 -0.356 | USP8 0.015 | USP9X -0.286 | UniProt O00487 0.0182
active: USP7 -1.34

Reference: the supplement of paper PMC11732987, “Enantioselective OTUD7B fragment discovery through chemoproteomics screening and high-throughput optimisation” (Communications Chemistry, 2025)
